Measured values taken from PubChem BioAssay (Tox21).
Where “and” joins values, the source holds several entries; their conditions need not be identical. Identical values can stand only once. Results filed as inconclusive are left out. Where a structure was tested more than once in an assay, its records may differ in their call. Calls of active or inactive are those of the source. Unless noted, calls come from the whole dose curve; as a rule, active = well fitted curve in the direction sought with a large enough effect in the repeat runs; inconclusive = weak or mixed curves; inactive = no such curve, though single readings can be large; an effect the other way counts as inactive or inconclusive.

Experiments:
[1] = qHTS assay for small molecules that induce genotoxicity in human embryonic kidney cells expressing luciferase-tagged ATAD5 (AID 651632); note: % is set by controls: 0 for no effect and ±100 for the full control effect; nearly all actives have a fitted effect of over 15% in size
Method in brief: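 A rise in luciferase signal from ATAD5-tagged HEK293T cells marks genetic stress. Cells were exposed to compounds for 16 hr at 37C, 5% CO2, then luciferase was quantified after a 30 min room-temperature incubation with Amplite.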

[2] = qHTS assay for small molecule agonists of the p53 signaling pathway - cell viability (AID 651633; calls by dose curve; note: nearly all actives have a fitted effect of over 30% in size; note: potency is the fitted concentration of half-maximal effect)
Method in brief: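 p53RE-bla cells, seeded at 4,000 per well and rested 5 h at 37 C/5% CO2, received compounds in DMSO for 16 h at 37 C. CellTiter-Glo was then added, and luminescence was read after 30 min at room temperature to gauge cytotoxicity.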

[3] = qHTS assay for small molecules that induce genotoxicity in human embryonic kidney cells expressing luciferase-tagged ATAD5 - cell viability (AID 651634; calls by dose curve; note: nearly all actives have a fitted effect of over 25% in size; note: potency is the fitted concentration of half-maximal effect)
Method in brief: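 Cytotoxicity counter-readout: after 15.5 hr compound treatment at 37C, live-cell protease activity in ATAD5-luciferase HEK293T cells measured by CellTiter-Fluor fluorescence, 30 min development at 37C.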

[4] = qHTS assay for small molecule disruptors of the mitochondrial membrane potential (AID 720635); note: potency is the fitted concentration of half-maximal effect
Method in brief: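 HepG2 cells (2,000/well) attached overnight at 37C, then took compound for 1 hr at 37C, 5% CO2. Mito-MPS dye was added for 30 min; fluorescence was read at 490/535 nm (monomers) and 540/590 nm (aggregates).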

[5] = qHTS assay to test for compound auto fluorescence at 590 nm (red) in HepG2 cells (AID 720674); note: % is set by controls: 0 for no effect and ±100 for the full control effect
Method in brief: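 Rose Bengal sodium served as the red fluorophore standard. HepG2 monolayers (overnight attachment, MEM with 10% FBS) were exposed to test compounds for 1 hr at 37 C and read at Ex 540/Em 590 nm.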

[6] = qHTS assay to test for compound auto fluorescence at 535 nm (green) in HepG2 cells (AID 720675); note: % is set by controls: 0 for no effect and ±100 for the full control effect
[7] = qHTS assay to test for compound auto fluorescence at 460 nm (blue) in HEK293 cells (AID 720678); note: potency is the fitted concentration of half-maximal effect
Method in brief: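 Auto fluorescence in the blue band was quantified as triamterene equivalency. HEK293 cells were seeded at 2,000/well, dosed after a 4-5 hr attachment, and kept overnight at 37C before the 405/460 nm reading.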

[8] = qHTS assay to test for compound auto fluorescence at 590 nm (red) in HEK293 cells (AID 720679); note: % is set by controls: 0 for no effect and ±100 for the full control effect
Method in brief: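 Autofluorescence equivalency to Rose Bengal sodium, 540/590nm, in HEK293 cells exposed overnight to 23 nL compound per well.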

[9] = qHTS assay for small molecule disruptors of the mitochondrial membrane potential - cell viability (AID 720634; calls by dose curve; note: nearly all actives have a fitted effect of over 20% in size; note: potency is the fitted concentration of half-maximal effect)
Method in brief: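 Cytotoxicity was quantified from ATP content by CellTiter-Glo luminescence in the same wells as the MMP dye read-out. HepG2 (2,000 cells/well) were plated overnight and exposed to compounds for 1 hr at 37 C.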
Tags give direction and shape of the fitted curve or compound fluorescence and quenching.

CC1(C)CN=C(NN=C(/C=C/c2ccc(C(F)(F)F)cc2)/C=C/c2ccc(C(F)(F)F)cc2)NC1
active: Potency [2] 27.3 µM | Potency [3] 48.6 µM | Potency [4] 17.2 µM
inactive: Potency [1] | outcome [5] | outcome [6] | Potency [7] | outcome [8]

COc1cccc(C(=O)CCN[C@@H](C)[C@H](O)c2ccccc2)c1
inactive: Potency [1] | Potency [2] | Potency [3] | Potency [9] | outcome [5] | outcome [6] | Potency [7] | outcome [8]

COP(=O)(OC)SCn1c(=O)oc2cc(Cl)cnc21
inactive: Potency [1] | Potency [2] | Potency [9] | outcome [5] | outcome [6] | Potency [7] | outcome [8]

CC(C)Oc1cccc(NC(=O)c2ccccc2C(F)(F)F)c1
active: Potency [9] 30.6 µM | Potency [4] 17.2 µM
inactive: Potency [1] | Potency [2] | Potency [3] | outcome [5] | outcome [8]

O=C(CBr)c1ccc(O)cc1
inactive: Potency [1] | Potency [2] | Potency [3] | Potency [9] | outcome [5] | outcome [6] | Potency [7] | outcome [8]

Clc1ccc(C(Cl)(Cl)Cl)c(Cl)c1
inactive: Potency [1] | Potency [2] | Potency [9] | outcome [5] | Potency [7] | outcome [8]
active: Potency [4] 61.6 µM

CCCCCCCCCC[N+](C)(C)CCCCCCCCCC
26.6 µM (active) and inactive: Potency [9]
active: Potency [2] 26.6 µM and 61.1 µM | Potency [4] 8.41 µM and 24.3 µM
inactive: Potency [1] | outcome [5] | outcome [6] | Potency [7] | outcome [8]

Cc1cc(C)c(C2=C(OC(=O)CC(C)(C)C)C3(CCCC3)OC2=O)c(C)c1
inactive: Potency [1] | Potency [2] | Potency [3] | outcome [5] | outcome [6] | Potency [7] | outcome [8]
active: Potency [4] 12.8 µM

O=C1c2ccccc2C(=O)C1C(=O)C(c1ccccc1)c1ccc(Cl)cc1 (stereo not given)
inactive: Potency [1] | outcome [5] | outcome [6] | Potency [7] | outcome [8]
active: Potency [2] 24.3 µM | Potency [9] 61.1 µM | Potency [4] 0.386 µM

CC(=O)c1cc(C(C)(C)C)cc2c1CCC2(C)C
active: Potency [2] 54.5 µM | Potency [4] 30.6 µM
inactive: Potency [1] | Potency [3] | outcome [5] | outcome [8]

ClC1=C(Cl)C2(Cl)C3C(Cl)C=CC3C1(Cl)C2(Cl)Cl (stereo not given)
inactive: Potency [1] | Potency [9] | outcome [5] | outcome [6] | Potency [7] | outcome [8]
active: Potency [2] 68.9 µM and 54.5 µM | Potency [4] 27.4 µM and 54.5 µM

C[C@@H]1O[C@@H](O[C@@H]2C=C3CC[C@@H]4[C@H](CC[C@]5(C)[C@@H](c6ccc(=O)oc6)CC[C@]45O)[C@@]3(C)CC2)[C@H](O)[C@H](O)[C@H]1O
active: Potency [2] 0.0072 µM | Potency [4] 0.0639 µM
inactive: Potency [1] | Potency [9] | fluorescence, relative to Rose Bengal [5] 0.222% [at 18.6 µM] | fluorescence, % of fluorescent control [8] -0.104% [at 18.6 µM]

BrC(Br)C(Br)(Br)Br
inactive: Potency [1] | Potency [2] | Potency [3] | Potency [9] | outcome [5] | outcome [6] | Potency [7] | outcome [8]

CC1(C)[C@H](C(=O)O[C@H](C#N)c2cccc(Oc3ccccc3)c2)[C@@H]1/C=C(\Cl)C(F)(F)F
active: Potency [4] 25.3 µM
inactive: Potency [1] | Potency [2] | Potency [3] | outcome [5] | outcome [6] | Potency [7] | outcome [8]

CCCCOCN(C(=O)CCl)c1c(CC)cccc1CC
inactive: Potency [1] | Potency [2] | outcome [5] | outcome [6] | Potency [7] | outcome [8]

O=c1[nH]c2ccccc2n1C1CCN(CCCC(c2ccc(F)cc2)c2ccc(F)cc2)CC1
active: Potency [2] 23.7 µM and 61.1 µM | Potency [3] 29.8 µM and 54.5 µM
inactive: Potency [1] | outcome [5] | outcome [6] | Potency [7] | outcome [8]

CCOCCOC(C)=O
inactive: Potency [1] | Potency [2] | Potency [3] | Potency [9] | outcome [5] | outcome [6] | Potency [7] | outcome [8]

CC[C@H]1C[C@@H]2C[C@H]3c4[nH]c5ccc(OC)cc5c4CCN(C2)[C@@H]13
inactive: Potency [1] | Potency [2] | Potency [3] | Potency [9] | outcome [5] | Potency [7] | outcome [8]

CC(=O)Nc1ccc2c(c1)Cc1ccccc1-2
active: Potency [4] 31.1 µM
inactive: Potency [2] | Potency [3] | Potency [9] | outcome [5] | outcome [6] | Potency [7] | outcome [8]

Clc1ccc(CSC(Cn2ccnc2)c2ccc(Cl)cc2Cl)cc1 (stereo not given)
inactive: Potency [1] | Potency [9] | fluorescence, relative to Rose Bengal [5] -0.0239% [at 18.6 µM] | fluorescence, % of fluorescein control [6] -0.0068% [at 18.6 µM] | fluorescence, % of fluorescent control [8] 0.517% [at 18.6 µM]

CC1(C)CC/C(=C/c2ccc(Cl)cc2)C1(O)Cn1cncn1 (stereo not given)
inactive: Potency [1] | Potency [3] | Potency [9] | outcome [5] | outcome [6] | Potency [7] | outcome [8]

Oc1ccc2ccc3cccc4ccc1c2c34
active: Potency [4] 2.73 µM | Potency [7] 35.5 µM [fluorescent]
inactive: Potency [2] | Potency [3] | outcome [5] | outcome [6] | outcome [8]

O=c1ssc(Cl)c1Cl
active: Potency [2] 54.5 µM | Potency [3] 61.1 µM | Potency [9] 61.1 µM | Potency [4] 30.6 µM
inactive: outcome [5] | outcome [6] | Potency [7] | outcome [8]

CCCN(CCC)c1c([N+](=O)[O-])cc(S(N)(=O)=O)cc1[N+](=O)[O-]
active: Potency [3] 54.5 µM | Potency [9] 32.7 µM | Potency [4] 3.67 µM
inactive: Potency [1] | outcome [5] | outcome [6] | Potency [7] | outcome [8]

CC(C)N1C(=O)N(c2ccccc2)CSC1=NC(C)(C)C
inactive: Potency [1] | Potency [3] | outcome [5] | outcome [6] | outcome [8]
active: Potency [9] 15.4 µM | Potency [4] 38.6 µM

CN(C)c1ccc(N=Nc2ccccc2)cc1
inactive: Potency [2] | outcome [5] | outcome [6] | Potency [7] | outcome [8]
active: Potency [3] 68.7 µM | Potency [9] 48.6 µM
